Screening results deposited in PubChem by Buhrlage Lab, Dana-Farber Cancer Institute and Novartis Institutes for BioMedical Research (Cambridge, Mass).
USP30 inh: inhibitors of human USP30 deubiquitinase. inhibition, % at 25 µM. 47,000 compounds, 5.3% hits. AID 1645860, 2021. purified USP30, Ub-rhodamine cleavage fluorescence
USP8 block: inhibitors of human USP8 deubiquitinase | purified USP8, Ub-rhodamine cleavage fluorescence, 30 min | inhibition, % at 20 µM | 47,000 compounds, 4.2% hits | AID 1645853, 2021
USP17 block: inhibitors of human USP17 deubiquitinase. Ubiquitin carboxyl-terminal hydrolase 17-like protein 5 (Homo sapiens), A8MUK1. purified USP17, Ub-rhodamine cleavage fluorescence, 3 h. inhibition, % at 50 µM. 47,000 compounds, 6.5% hits. AID 1645855, 2021
USP10 block: inhibitors of human USP10 deubiquitinase; Ubiquitin carboxyl-terminal hydrolase 10 (Homo sapiens), Q14694; purified USP10, Ub-rhodamine fluorescence, 60 min; inhibition, % at 20 µM; 47,000 compounds, 1.1% hits; AID 1645856, 2021
USP28 block: inhibitors of human USP28 deubiquitinase | purified USP28, Ub-rhodamine cleavage fluorescence, 30 min | inhibition, % at 25 µM | 47,000 compounds, 3% hits | AID 1645857, 2021
Target sequence (Q96RU2 whole entry, looked up): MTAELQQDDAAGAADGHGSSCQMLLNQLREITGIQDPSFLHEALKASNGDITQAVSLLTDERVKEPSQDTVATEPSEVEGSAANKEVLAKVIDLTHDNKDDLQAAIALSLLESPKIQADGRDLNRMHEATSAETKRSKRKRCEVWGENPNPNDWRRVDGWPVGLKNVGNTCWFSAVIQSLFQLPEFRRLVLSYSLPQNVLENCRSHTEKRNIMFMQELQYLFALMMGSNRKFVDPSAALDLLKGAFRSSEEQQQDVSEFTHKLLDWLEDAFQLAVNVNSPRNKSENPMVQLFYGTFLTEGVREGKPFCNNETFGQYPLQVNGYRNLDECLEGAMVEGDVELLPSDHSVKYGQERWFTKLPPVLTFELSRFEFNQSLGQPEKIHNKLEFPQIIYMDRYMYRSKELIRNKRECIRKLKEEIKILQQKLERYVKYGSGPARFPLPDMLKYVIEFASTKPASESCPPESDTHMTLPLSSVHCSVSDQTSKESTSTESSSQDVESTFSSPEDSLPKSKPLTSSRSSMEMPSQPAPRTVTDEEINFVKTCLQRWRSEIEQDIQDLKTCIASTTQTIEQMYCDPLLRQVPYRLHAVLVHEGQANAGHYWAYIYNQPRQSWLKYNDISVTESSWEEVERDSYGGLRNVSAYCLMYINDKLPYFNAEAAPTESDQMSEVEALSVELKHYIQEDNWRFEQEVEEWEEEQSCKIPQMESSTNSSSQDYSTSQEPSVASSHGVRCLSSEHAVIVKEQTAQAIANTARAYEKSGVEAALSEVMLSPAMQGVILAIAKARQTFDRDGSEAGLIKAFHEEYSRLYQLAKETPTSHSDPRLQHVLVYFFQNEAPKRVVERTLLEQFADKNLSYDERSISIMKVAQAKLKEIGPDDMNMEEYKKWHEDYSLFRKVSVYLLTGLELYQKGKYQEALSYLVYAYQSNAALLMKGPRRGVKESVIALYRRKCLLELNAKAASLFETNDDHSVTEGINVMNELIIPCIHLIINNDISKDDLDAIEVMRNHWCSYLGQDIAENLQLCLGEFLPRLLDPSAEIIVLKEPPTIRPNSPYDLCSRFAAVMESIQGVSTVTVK
The depositor's hits bear a star. This is a sample that favours compounds with a hit; in the whole collection about 14% have one here. Cut-off read from the data, not from the text of the source: active = inhibition above about 30%; inactive = the rest.

`Cc1csc(C2(NS(=O)(=O)CC3CCCCO3)CCCC2)n1` (configuration not stated) gave USP30 inh -6.6, USP8 block -1.7, USP17 block -7.4, USP10 block 0.3 and USP28 block -0.4.
For O=C(Cn1cnc(NC(=O)c2ccc(F)cc2)n1)Nc1ccccc1 the results were USP30 inh 11.4, USP8 block 4.0, USP17 block 1.8, USP10 block 2.7 and USP28 block 5.5.
For Cc1cc(NC(=O)c2nnn(-c3ccc(Cl)cc3)c2C)no1 the results were USP30 inh 17.4, USP8 block 13.2, USP17 block 9.4, USP10 block 5.0 and USP28 block 6.5.
`CCc1ccc2[nH]c(=O)c(CN(Cc3ccc4c(c3)OCO4)S(=O)(=O)c3ccc(OC)cc3)cc2c1` gave USP30 inh -20.6, USP8 block 11.3, USP17 block 10.4, USP10 block 1.0 and USP28 block -10.3.
Screening Cc1ccc(C(=O)N2C[C@H](Oc3cccnc3)[C@H]3OCCC[C@H]32)cn1 returned USP30 inh 1.8, USP8 block -4.6, USP17 block -5.6, USP10 block 0.0 and USP28 block -3.9.
Screening O=C(COC(=O)C1(c2ccccc2F)CCCC1)Nc1ccc2c(c1)OCCO2 returned USP30 inh 28.9, USP8 block 12.4, USP17 block 18.3, USP10 block 6.7 and USP28 block 25.2.
For COc1cccc2c1OCC(C(=O)NCc1ccc(F)cc1)=C2 the results were USP30 inh -13.5, USP8 block 1.7, USP17 block 0.0, USP10 block 0.2 and USP28 block 50.6*.
For CC(C)OC(=O)c1cc2c(ccn2C)n1CC(=O)N(Cc1ccccc1)c1ccc(F)cc1 the results were USP30 inh -198.9, USP8 block 56.3*, USP17 block 20.8, USP10 block -8.1 and USP28 block -14.5.
COc1ccc(NC(=O)Cn2c(C)cc(=O)n3nc(-c4cccc(C)c4)nc23)cc1 was read as USP30 inh 31.4*, USP8 block 63.9*, USP17 block 16.5, USP10 block 46.6* and USP28 block 3.0.
`Cc1ccc(C)c(NC(=O)CSc2cc(N3CCCCC3)ncn2)c1` gave USP30 inh 40.7*, USP8 block 0.1, USP17 block 11.4, USP10 block 1.2 and USP28 block 8.8.
Screening O=C(O)C1CCC1C(=O)N1CCN(c2ccc(C(F)(F)F)cn2)CC1 (configuration not stated) returned USP30 inh 3.0, USP8 block 12.1, USP17 block 11.3, USP10 block 0.1 and USP28 block 8.0.
Screening O=C(Cc1ccccc1)N1CCC(c2nc3c(nnn3Cc3ccc(F)cc3)c(=O)[nH]2)CC1 returned USP30 inh 31.2*, USP8 block 19.8, USP17 block 3.1, USP10 block 12.6 and USP28 block 16.1.
Screening CC(CC(=O)Nc1ccc(F)cc1)CC(=O)Nc1ccc(C(C)C)cc1 (configuration not stated) returned USP30 inh 9.5, USP8 block -0.1, USP17 block 0.0, USP10 block 6.6 and USP28 block -0.4.
For COc1ccc(OCC(=O)Nc2ccc3c(c2)CCC(=O)N3Cc2ccccc2)cc1 the results were USP30 inh 32.4*, USP8 block 0.8, USP17 block 12.6, USP10 block 10.1 and USP28 block 14.4.
Screening O=C1OC(C(=O)N2CCN(c3ccc(C(F)(F)F)cn3)CC2)Cc2ccccc21 (configuration not stated) returned USP30 inh 13.9, USP8 block 3.0, USP17 block 42.5*, USP10 block 3.6 and USP28 block 0.0.
For Cc1scc2nc(C3CCC3)nc(N3CCC(C(=O)NC4CC4)CC3)c12 the results were USP30 inh -192.0, USP8 block -163.2, USP17 block -53.7, USP10 block -6.4 and USP28 block -74.9.
For CCCN1CCN(c2ncc3c(n2)CCN(Cc2ccccn2)C3)CC1 the results were USP30 inh -101.7, USP8 block -81.8, USP17 block -45.8, USP10 block -5.9 and USP28 block -35.4.
`CN(C)c1ccc(-c2noc(C(=O)NCc3ccccn3)n2)cc1` gave USP30 inh 7.6, USP8 block -3.4, USP17 block 45.0*, USP10 block -1.3 and USP28 block 14.2.
`c1ccc2oc(-c3cn[nH]c3)nc2c1` gave USP30 inh 30.7*, USP8 block -154.1, USP17 block 13.5, USP10 block 1.2 and USP28 block 12.2.
COc1ccc(/C=C2\CSc3sccc3C2=O)cc1 was read as USP30 inh 21.1, USP8 block 11.5, USP17 block 20.2, USP10 block 1.9 and USP28 block 49.7*.
O=C1NC2(CCN(S(=O)(=O)c3ccc(F)cc3F)CC2)Nc2ccccc21 was read as USP30 inh 22.1, USP8 block 8.4, USP17 block -0.1, USP10 block -2.2 and USP28 block 12.3.
COc1ccc(CC(=O)Nc2cc(-c3cn4cccnc4n3)ccc2C)cc1 was read as USP30 inh -176.6, USP8 block 15.9, USP17 block 37.5*, USP10 block -7.5 and USP28 block -104.8.
Screening COc1ccc(-c2nc(-c3nnn(Cc4cccc(F)c4)c3C)no2)c(OC)c1 returned USP30 inh 31.7*, USP8 block 2.7, USP17 block -4.9, USP10 block 10.5 and USP28 block 41.7*.
Screening CO/C1=C\C(C)=C/[C@@H](C)[C@@H](O)[C@@H](C)C/C(C)=C/C=C/[C@H](OC)[C@@H]([C@@H](C)[C@@H](O)[C@H](C)[C@@]2(O)C[C@@H](OC(=O)/C=C/C(N)=O)[C@H](C)[C@@H](C(C)C)O2)OC1=O returned USP30 inh -2.5, USP8 block 2.5, USP17 block 56.5*, USP10 block 27.7 and USP28 block 23.5.
For COCCNC(=O)c1nc(Cn2c(C(F)F)nc3ccccc32)no1 the results were USP30 inh 0.6, USP8 block 0.1, USP17 block -4.4, USP10 block 3.7 and USP28 block -3.5.
`CNc1nc(C2CCCCN2C(=O)c2oc3ccccc3c2C)nc2c1CCN(C(C)=O)C2` (configuration not stated) gave USP30 inh -3.1, USP8 block -4.2, USP17 block -7.4, USP10 block -3.7 and USP28 block -14.0.
For CCOc1ccccc1Nc1cc(C)nc2nc(-c3ccco3)nn12 the results were USP30 inh 23.5, USP8 block 21.0, USP17 block 13.3, USP10 block -6.3 and USP28 block 7.8.
